In PubChem BioAssay (NCATS):
Records with an inconclusive call do not appear. Active and inactive are the calls of the source. Calls follow the shape of the dose curve; as a rule, active = well fitted curve in the direction sought with a large enough effect; inconclusive = small, poorly fitted or top-dose-only effect, or another doubt; inactive = no such curve, though single readings can be large; an effect the other way counts as inactive or inconclusive.

Assays:
[1] = S16 Schwann cell PMP22 intronic element firefly luciferase assay (AID 624032); conditions: S16 rat Schwann cells, PMP22 element FLuc, 24 h; series mostly up to 25.7 µM; also: nearly all actives have a fitted effect of over 30% in size
Method in brief: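 Rat S16 Schwann cells stably carrying firefly luciferase driven by a PMP22 intronic element, in 10% FBS, treated 24 h at 37 C. ONE-Glo luminescence normalized to PTC124 control and DMSO (0%); curves classed by r2, magnitude and activity.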

[2] = test system: 3D7; test: qHTS profiling for inhibitors of Plasmodium falciparum proliferation (AID 504749); also: nearly all actives have a fitted effect of over 60% in size; conditions: P. falciparum in erythrocytes, SYBR Green DNA, 72 h; series mostly up to 12.8 µM
Method in brief: (§1)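 Readout was DNA-dye fluorescence from lysed cultures, ex 485/em 535 nm. Parasitized red cells had grown 72 h with compound; data scaled between 0.29 uM artemisinin and DMSO wells and corrected using vehicle-only plates.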

[3] = test system: AA1029; test: as above; conditions: P. falciparum in erythrocytes, SYBR Green DNA, 72 h; series mostly up to 12.8 µM
Method in brief: as §1

[4] = test system: CP194; test: as above; conditions: P. falciparum in erythrocytes, SYBR Green DNA, 72 h; series mostly up to 12.8 µM
Method in brief: as §1

[5] = test system: CP203; test: as above; conditions: P. falciparum in erythrocytes, SYBR Green DNA, 72 h; series mostly up to 12.8 µM
Method in brief: as §1

[6] = test system: CP260; test: as above; conditions: P. falciparum in erythrocytes, SYBR Green DNA, 72 h; series mostly up to 12.8 µM
Method in brief: as §1

[7] = test system: CP266; test: as above; conditions: P. falciparum in erythrocytes, SYBR Green DNA, 72 h; series mostly up to 28.7 µM
Method in brief: as §1

[8] = test system: CP286; test: as above; conditions: P. falciparum in erythrocytes, SYBR Green DNA, 72 h; series mostly up to 12.8 µM
Method in brief: as §1

[9] = test system: CP291; test: as above; conditions: P. falciparum in erythrocytes, SYBR Green DNA, 72 h; series mostly up to 12.8 µM
Method in brief: as §1

[10] = test system: CP315; test: as above; conditions: P. falciparum in erythrocytes, SYBR Green DNA, 72 h; series mostly up to 12.8 µM
Method in brief: as §1

[11] = test system: DFO2036; test: as above; conditions: P. falciparum in erythrocytes, SYBR Green DNA, 72 h; series mostly up to 12.8 µM
Method in brief: as §1

[12] = test system: GB4; test: as above; conditions: P. falciparum in erythrocytes, SYBR Green DNA, 72 h; series mostly up to 12.8 µM
Method in brief: as §1

[13] = test system: PAD; test: as above; conditions: P. falciparum in erythrocytes, SYBR Green DNA, 72 h; series mostly up to 12.8 µM
Method in brief: as §1

[14] = test system: TAB109; test: as above; conditions: P. falciparum in erythrocytes, SYBR Green DNA, 72 h; series mostly up to 12.8 µM
Method in brief: as §1

[15] = test system: TAB165; test: as above; conditions: P. falciparum in erythrocytes, SYBR Green DNA, 72 h; series mostly up to 12.8 µM
Method in brief: as §1

[16] = test system: CP268; test: as above; conditions: P. falciparum in erythrocytes, SYBR Green DNA, 72 h; series mostly up to 12.8 µM
Method in brief: as §1

[17] = test system: DIV17; test: as above; conditions: P. falciparum in erythrocytes, SYBR Green DNA, 72 h; series mostly up to 12.8 µM
Method in brief: as §1

[18] = test system: ICS; test: as above; conditions: P. falciparum in erythrocytes, SYBR Green DNA, 72 h; series mostly up to 12.8 µM
Method in brief: as §1

[19] = test system: W2; test: as above; conditions: P. falciparum in erythrocytes, SYBR Green DNA, 72 h; series mostly up to 12.8 µM
Method in brief: as §1

[20] = test system: DIV14; test: as above; conditions: P. falciparum in erythrocytes, SYBR Green DNA, 72 h; series mostly up to 12.8 µM
Method in brief: as §1

Measured: Potency
Potency is read from the fitted curve at half-maximal effect.

CC[C@@]12CCCN3CCc4c(n(c5ccccc45)C(=O)C1)[C@H]32
not listed: [16] | [17] | [18] | [19] | [20]
inactive: all other assays above

CC(C)(C)NC[C@H](O)c1cc(O)cc(O)c1
not listed: [1] | [14] | [20]
inactive: all other assays above

NC(=O)c1cc[n+](CC2=C(C(=O)O)N3C(=O)[C@@H](NC(=O)[C@H](c4ccccc4)S(=O)(=O)[O-])[C@@H]3SC2)cc1
inactive: [1]
active: [2] 1120 nM | [6] 1410 nM | [16] 4050 nM | [8] 1780 nM | [11] 1780 nM | [20] 721 nM | [17] 572 nM | [12] 907 nM | [18] 355 nM | [13] 1410 nM | [14] 1410 nM | [15] 1000 nM | [19] 510 nM

O=C(C1CCCCC1)N1CC(=O)N2CCc3ccccc3[C@@H]2C1
active: [1] 36100 nM

CCn1cc(C(=O)O)c(=O)c2cc(F)c(N3CCN[C@@H](C)C3)c(F)c21
not listed: [8] | [9] | [14] | [16]
inactive: all other assays above

CCCN(CCC)C(=O)[C@@H](CCC(=O)O)NC(=O)c1ccccc1
inactive: all assays above

C[C@@H]1c2cccc(O)c2C(O)=C2C(=O)[C@@]3(O)C(O)=C(C(N)=O)C(=O)[C@@H](N(C)C)[C@@H]3[C@@H](O)[C@@H]21
active: [18] 3550 nM | [19] 4260 nM
inactive: [1]

CN(C)[C@@H]1C(=O)C(C(N)=O)=C(O)[C@]2(O)C(=O)C3=C(O)c4c(O)ccc(Cl)c4[C@H](O)[C@H]3C[C@@H]12
active: [18] 3980 nM | [19] 5360 nM
inactive: [1] | [4] | [5] | [7] | [16] | [9] | [10] | [20] | [17]

O=C(c1ccccc1)c1ccc2n1CC[C@H]2C(=O)O
not listed: [7]
inactive: all other assays above

CO[C@]1(NC(=O)CSCC#N)C(=O)N2C(C(=O)O)=C(CSc3nnnn3C)CS[C@H]21
not listed: [7]
inactive: all other assays above

N[C@@H](CO)C(=O)NNCc1ccc(O)c(O)c1O
not listed: [19]
inactive: all other assays above

C[C@@H](CCc1ccccc1)NC[C@H](O)c1ccc(O)c(C(N)=O)c1
not listed: [2] | [11] | [12] | [13] | [17] | [18] | [19] | [20]
inactive: all other assays above

CO/N=C(\C(=O)N[C@@H]1C(=O)N2C(C(=O)O)=C(COC(C)=O)CS[C@@H]12)c1csc(N)n1
inactive: all assays above

CC[C@]1(C)CC(=O)NC1=O
not listed: [5]
inactive: all other assays above

CN1[C@@H]2CC[C@H]1CC(OC(=O)[C@@H](O)c1ccccc1)C2 (stereo not given in full)
not listed: [1]
inactive: all other assays above

CC(=O)OCC1=C(C(=O)O)N2C(=O)[C@@H](NC(=O)CSc3ccncc3)[C@@H]2SC1
inactive: all assays above

CC(C)NC[C@H](O)c1cc(O)cc(O)c1
not listed: [1] | [6]
inactive: all other assays above

C[C@@H]1COc2c(N3CCN(C)CC3)c(F)cc3c(=O)c(C(=O)O)cn1c23
not listed: [6] | [19]
inactive: all other assays above

CCCN[C@@H](C)C(=O)Nc1c(C)csc1C(=O)OC
not listed: [1]
inactive: all other assays above

C[C@@H](C(=O)O)c1ccc(C(=O)c2cccs2)cc1
not listed: [7]
inactive: all other assays above

CC(=O)N(CC(O)CN(C(C)=O)c1c(I)c(C(=O)NC[C@@H](O)CO)c(I)c(C(=O)NC[C@@H](O)CO)c1I)c1c(I)c(C(=O)NC[C@@H](O)CO)c(I)c(C(=O)NC[C@@H](O)CO)c1I
not listed: [1] | [19] | [20]
inactive: all other assays above

O=c1[nH]c(=O)n([C@@H]2C[C@H](O)[C@H](CO)O2)cc1I
active: [1] 2450 nM
inactive: all other assays above

CN(C)[C@H]1C(=O)C(C(=O)NCN2CCCC2)=C(O)[C@]2(O)C(=O)C3=C(O)c4c(O)cccc4[C@@](C)(O)[C@H]3C[C@@H]12
not listed: [1]
inactive: all other assays above

CCN(CC)CC#CCOC(=O)[C@@](O)(c1ccccc1)C1CCCCC1
inactive: [1] | [5] | [7] | [10]
active: [20] 7570 nM | [17] 4780 nM | [19] 5360 nM

NC(N)=NC[C@@H]1COC2(CCCCC2)O1
not listed: [17]
inactive: all other assays above

CC(C)(O/N=C(\C(=O)N[C@@H]1C(=O)N2C(C(=O)[O-])=C(C[n+]3ccccc3)CS[C@@H]12)c1csc(N)n1)C(=O)O
inactive: all assays above

NC(=O)OC[C@H](O)COc1ccc(Cl)cc1
inactive: all assays above
